Among the data in PubChem BioAssay (EPA / NIEHS) are outcome and AC50 values, retold here.

Test [1] can be described thus: TOX21_p53_BLA_p2_viability: Viability Assessment in the Tox21 HCT-116 p53 Agonism Beta-lactamase Assay, Phase 2 (AID 2283591).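 Also: compound exposure lasted 16 h at 37 °C; actives lower the ATP signal meaning cytotoxicity.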 The method in brief: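 HCT116 p53-bla cells, 4000/well, dosed after 5 h plating (217-fold dilution of DMSO stocks) and incubated 16 h at 37C. Viability taken as cellular ATP by CellTiter-Glo luminescence after 30 min RT; signal loss marks cytotoxicity.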

Test [2] has as its target Cellular tumor antigen p53 (Homo sapiens) (UniProt P04637). Nature of the test: TOX21_p53_BLA_p2_ratio: Tox21 HCT-116 p53 Agonism Beta-lactamase Assay, Ratio, Phase 2 (AID 2283592). In outline: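 Cleaved-to-uncleaved substrate ratio (460 vs 530 nm) measured in HCT116 cells with an inducible beta-lactamase reporter linked to p53 activity. Compounds incubated 16 h at 37C before 2 h room-temperature CCF4-AM loading.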

Test [3] has the same target. As to the kind of experiment: TOX21_p53_BLA_p3_ratio: Tox21 HCT-116 p53 Agonism Beta-lactamase Assay, Ratio, Phase 3 (AID 2283596). The method in brief: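 Cells were seeded at 4000/well, rested 5 h at 37C, then dosed with DMSO compound solutions (217-fold dilution) for 16 h. CCF4-AM substrate was loaded for 2 h at room temperature, and the 460/530 nm emission ratio was fitted for gain of signal versus DMSO.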

Test [4] can be described thus: TOX21_p53_BLA_p4_viability: Viability Assessment in the Tox21 HCT-116 p53 Agonism Beta-lactamase Assay, Phase 4 (AID 2283597).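 Also: hits lower the luminescence signal meaning cytotoxicity.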 In outline:
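Viability is taken as cellular ATP: after 16 h compound exposure of HCT116 cells and a 2 h room-temperature CCF4-AM substrate step, CellTiter-Glo reagent is added and luminescence is measured 30 min later.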

In test [5] the target is Cellular tumor antigen p53 (Homo sapiens) (UniProt P04637). As to the kind of experiment: TOX21_p53_BLA_p5_ratio: Tox21 HCT-116 p53 Agonism Beta-lactamase Assay, Ratio, Phase 5 (AID 2283599). The method in brief: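 HCT-116 p53-bla cells (4000/well) plated 5 h, dosed with compound (217-fold DMSO dilution) for 16 h at 37 C; CCF4-AM substrate 2 h at room temperature. Activity is the 460/530 nm emission ratio (405 nm excitation), fitted in gain-of-signal direction versus DMSO.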

The nature of test [6]: TOX21_p53_BLA_p5_viability: Viability Assessment in the Tox21 HCT-116 p53 Agonism Beta-lactamase Assay, Phase 5 (AID 2283600). The method in brief: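 Viability is taken from cellular ATP content, measured by luciferase luminescence in the same wells after the beta-lactamase ratio read. Cells are seeded at 4000 per well and exposed to DMSO-dissolved compounds, diluted 217-fold, for 16 h.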

Test [7] has as its target Cellular tumor antigen p53 (Homo sapiens) (UniProt P04637). Nature of the test: TOX21_p53_BLA_p4_ratio: Tox21 HCT-116 p53 Agonism Beta-lactamase Assay, Ratio, Phase 4 (AID 2283601). In outline: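 HCT-116 p53 beta-lactamase reporter cells (4000/well) preincubated 5 h, then compound (217-fold dilution of DMSO stock) for 16 h at 37C. CCF4-AM substrate added 2 h at room temperature; 460/530 nm emission ratio fitted upward versus DMSO.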

Test [8] in a line: CCTE_Shafer_MEA_dev_firing_rate_mean: CCTE's Neural Network Formation Assay for Mean Firing Rate, Shafer Lab (AID 2284031; active = hit-call score of the fitted dose curve at least 0.9, where 1 is the maximum; inactive = score below 0.9). The method in brief:
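Extracellular spike frequency, AUC over DIV 5–12 recordings, in rat cortical neuron MEA cultures dosed from plating; loss direction vs DMSO.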

Test [9] is described as follows: CCTE_Shafer_MEA_dev_per_burst_spike_percent: CCTE's Neural Network Formation Assay for Percent of Spikes in a Burst, Shafer Lab (AID 2284032; active = hit-call score of the fitted dose curve at least 0.9, where 1 is the maximum; inactive = score below 0.9). The method in brief:
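Value is trapezoidal AUC over recordings on days 5, 7, 9 and 12 of the well-mean fraction of spikes falling in single-electrode bursts; rat cortical cultures exposed continuously from plating, treatment renewed DIV 5 and 9, fitted downward against DMSO.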

Test [10] is described as follows: CCTE_Shafer_MEA_dev_active_electrodes_number: CCTE's Neural Network Formation Assay for Number of Active Electrodes, Shafer Lab (AID 2284040). The method in brief:
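Developing rat cortical networks on MEAs, exposed DIV 0–12. Value is the AUC of active-electrode counts (≥5 spikes/min) from days 5, 7, 9, 12, relative to DMSO.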

The nature of test [11]: CCTE_Shafer_MEA_dev_burst_rate: CCTE's Neural Network Formation Assay for Burst Rate, Shafer Lab (AID 2284042; active = hit-call score of the fitted dose curve at least 0.9, where 1 is the maximum; inactive = score below 0.9). In outline:
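Exposure ran continuously over 12 days of network development in rat cortical cultures, with compound refreshed during full media changes on DIV 5 and 9. Single-electrode bursts per recording time, well-mean over active electrodes, trapezoidal AUC across days 5–12, fitted downward relative to DMSO.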

Test [12] in a line: CCTE_Shafer_MEA_dev_bursting_electrodes_number: CCTE's Neural Network Formation Assay for Number of Bursting Electrodes, Shafer Lab (AID 2284043). In outline: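 Rat cortical primary neurons, 48-well MEA, 16 electrodes/well; dosing DIV 0–12, re-dosed with full media change DIV 5, 9. Recordings DIV 5/7/9/12, AxIS adaptive spike detector; bursting electrode = ≥1 burst/2 min. AUC across days; loss of signal vs DMSO.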

The nature of test [13]: CCTE_Shafer_MEA_dev_per_burst_interspike_interval: CCTE's Neural Network Formation Assay for Burst Interspike Interval, Shafer Lab (AID 2284044; active = hit-call score of the fitted dose curve at least 0.9, where 1 is the maximum; inactive = score below 0.9). In outline:
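Developmental network-formation MEA in primary rat cortical cultures with exposure spanning days 0–12. Within-burst ISI is averaged per well and integrated across recording days by area under the curve, with DMSO as negative control baseline.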

Test [14] is described as follows: CCTE_Shafer_MEA_dev_burst_duration_mean: CCTE's Neural Network Formation Assay for Mean Burst Duration, Shafer Lab (AID 2284045; active = hit-call score of the fitted dose curve at least 0.9, where 1 is the maximum; inactive = score below 0.9). In outline:
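Rat cortical cultures, 1.5 x 10^5 cells/well with laminin drop; continuous dosing days 0–12, media plus treatment refreshed DIV 5, 9. AxIS adaptive spike detection; mean single-electrode burst duration, AUC over four recordings, negative direction vs DMSO.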

Test [15] can be described thus: CCTE_Shafer_MEA_dev_interburst_interval_mean: CCTE's Neural Network Formation Assay for Mean Interburst Interval, Shafer Lab (AID 2284046; active = hit-call score of the fitted dose curve at least 0.9, where 1 is the maximum; inactive = score below 0.9;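 also: curve fitted for decrease in interburst interval relative to DMSO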). The method in brief: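 Primary rat cortical neurons on PEI-coated 48-well MEA plates (laminin added with cells at plating) (16 electrodes/well), exposed from plating day 0 with renewal at DIV 5 and 9. Mean inter-burst interval averaged over bursting electrodes, AUC across days 5, 7, 9, 12; DMSO baseline.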

Test [16] can be described thus: CCTE_Shafer_MEA_dev_inter_network_spike_interval_mean: CCTE's Neural Network Formation Assay for Mean Inter-network Spike Interval, Shafer Lab (AID 2284047; active = hit-call score of the fitted dose curve at least 0.9, where 1 is the maximum; inactive = score below 0.9). In outline:
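Mean time between consecutive network-spike peaks, recorded extracellularly (adaptive spike detection) on DIV 5, 7, 9 and 12, summarized as trapezoidal AUC. Rat cortical cultures on MEAs dosed continuously days 0–12, re-dosed at feeds; loss-of-signal fit relative to DMSO.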

Test [17] in a line: CCTE_Shafer_MEA_dev_network_spike_number: CCTE's Neural Network Formation Assay for Number of Network Spikes, Shafer Lab (AID 2284048; active = hit-call score of the fitted dose curve at least 0.9, where 1 is the maximum; inactive = score below 0.9;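 also: synchronized bursts across electrodes counted on days 5 7 9 12 and integrated as AUC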). In outline:
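Rat cortical primary cultures on 48-well MEA (16 electrodes/well); continuous exposure DIV 0–12, full medium and treatment exchange DIV 5, 9. Readout: network spike count, AxIS adaptive detection, recordings DIV 5/7/9/12 collapsed to AUC; loss-of-signal fit, DMSO baseline.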

A short description of test [18]: CCTE_Shafer_MEA_dev_network_spike_peak: CCTE's Neural Network Formation Assay for Mean Number of Electrodes in Network Spike, Shafer Lab (AID 2284049; active = hit-call score of the fitted dose curve at least 0.9, where 1 is the maximum; inactive = score below 0.9). The method in brief:
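Network-spike peak electrode count from recordings on days 5, 7, 9 and 12 was combined as trapezoidal area under the curve. Rat cortical cultures were treated continuously from plating, with compound renewed at each feed (DIV 5, 9); fits versus DMSO.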

Test [19] in a line: CCTE_Shafer_MEA_dev_spike_duration_mean: CCTE's Neural Network Formation Assay for Mean Spike Duration, Shafer Lab (AID 2284051; active = hit-call score of the fitted dose curve at least 0.9, where 1 is the maximum; inactive = score below 0.9;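 also: mean network spike duration pooled as area under curve over DIV 5 to 12 recordings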). In outline:
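Spontaneous activity was recorded on days 5, 7, 9 and 12 from rat cortical cultures grown on microelectrode arrays and dosed continuously from day 0, with media and compound renewed after the DIV 5 and 9 recordings. Network-spike duration was collapsed by area under the curve.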

The nature of test [20]: CCTE_Shafer_MEA_dev_network_spike_duration_std: CCTE's Neural Network Formation Assay for Standard Deviation of Network Spike Duration, Shafer Lab (AID 2284052; active = hit-call score of the fitted dose curve at least 0.9, where 1 is the maximum; inactive = score below 0.9;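 also: hits are decreases in network spike duration SD versus DMSO vehicle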). The method in brief: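 Network spike duration variability was collapsed across recordings on days 5, 7, 9 and 12 by trapezoidal area-under-curve and fitted downward against DMSO. Cultures were rat cortical neurons on PEI-coated MEA plates, dosed continuously from plating, refed with compound DIV 5/9.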

A short description of test [21]: CCTE_Shafer_MEA_dev_per_network_spike_spike_number_mean: CCTE's Neural Network Formation Assay for Mean Number of Spikes in a Network Spike, Shafer Lab (AID 2284053; active = hit-call score of the fitted dose curve at least 0.9, where 1 is the maximum; inactive = score below 0.9). The method in brief: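 Mean spike count within each network spike, taken in a 0.05 s window at its peak, was recorded on days 5, 7, 9 and 12 and integrated as trapezoidal area under the curve. Rat cortical cultures on MEA plates received continuous compound from day 0, refreshed at medium changes on DIV 5 and 9.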

Test [22] is described as follows: CCTE_Shafer_MEA_dev_per_network_spike_spike_percent: CCTE's Neural Network Formation Assay for Percent of Spikes in a Network Spike, Shafer Lab (AID 2284054; active = hit-call score of the fitted dose curve at least 0.9, where 1 is the maximum; inactive = score below 0.9). In outline: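 Read-out: percent of spikes falling in a 0.05 s window at network-spike peak, from spontaneous MEA recordings on days 5, 7, 9 and 12; trapezoidal AUC; loss of signal versus DMSO. Rat cortical cultures, compound present throughout.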

A short description of test [23]: CCTE_Shafer_MEA_dev_LDH: CCTE's Lactate Dehydrogenase Assay for Cytotoxicity in the Neural Network Formation Assay, Shafer Lab (AID 2284068).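 Also: exposure for twelve days from plating with re-dosing on DIV 5 and 9.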 The method in brief: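 Primary rat cortical neurons were cultured on PEI-coated MEA plates and exposed from plating through day 12, with compound renewed at medium changes on DIV 5 and 9. LDH activity was read spectrophotometrically; loss of signal versus DMSO indicates reduced viability.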

Results filed as inconclusive are left out. Calls of active or inactive are those of the source. The calls were made as follows, unless noted: active = hit-call score of the fitted dose curve at least 0.9, where 1 is the maximum; inconclusive = response in the unintended direction; inactive = score below 0.9.

Chain of Cellular tumor antigen p53 (Homo sapiens) (P04637 whole entry, looked up): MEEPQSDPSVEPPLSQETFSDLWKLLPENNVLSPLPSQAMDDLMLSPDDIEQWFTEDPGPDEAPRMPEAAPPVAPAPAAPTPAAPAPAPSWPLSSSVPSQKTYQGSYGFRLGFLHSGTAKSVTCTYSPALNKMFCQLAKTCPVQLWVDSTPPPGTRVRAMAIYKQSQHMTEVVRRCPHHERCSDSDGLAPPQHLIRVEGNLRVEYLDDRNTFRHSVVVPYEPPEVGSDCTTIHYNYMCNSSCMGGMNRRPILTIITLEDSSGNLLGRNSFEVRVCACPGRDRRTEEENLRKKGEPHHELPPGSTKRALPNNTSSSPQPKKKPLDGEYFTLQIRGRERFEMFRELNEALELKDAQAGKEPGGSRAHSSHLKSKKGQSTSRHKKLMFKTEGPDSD

For the molecule `O=C1O[C@H](CO)[C@@H](O)[C@H](O)[C@H]1O`, the molecule was called inactive in test [1], in test [2], in test [3], in test [4], in test [5] and in test [6]. In addition, in [7], the result was inactive.
Take `NCC(O)CC(=O)O` (stereo not given): the outcome in test [1], in test [2], in test [3], in [4], in test [5] and in test [7] was inactive.
Consider `Cc1cccc(C)c1NC(=O)C(C)N` (stereo not given), for which the result in test [1], in test [2], in test [3], in test [4], in test [5] and in [7] was inactive.
In the case of `CCN[C@H]1CN(CCCOC)S(=O)(=O)c2sc(S(N)(=O)=O)cc21`, the molecule was classed as inactive in test [1], in [2], in test [3], in test [4], in test [5] and in test [7].
Take `CCCCN=C(N)N=C(N)N`: the call in [1], in test [2], in test [3], in test [4], in test [5] and in test [6] was inactive. Also, the result in test [7] was inactive.
By AC50 is commonly meant the midpoint of the concentration-response curve, whichever way the signal moves. For `c1cc2ccc3ccc4ccc5cccc6c(c1)c2c3c4c56`, the molecule was classed as inactive in test [1], in test [3], in [4], in [6], in test [7] and in test [8]. The call in [9], in test [10], in test [11], in [12], in test [13] and in test [14] was inactive. Further, the result in test [15], in test [16], in [17], in [18], in test [19] and in [20] was inactive. Besides, the outcome in [21], in test [22] and in [23] was inactive. The AC50 in [2] is 1940 nM (active); in test [5], 2790 nM (active).
